Data from PubChem BioAssay AID1159580 (chemical genetic matrix, 2015).
In all, about 5,500 compounds went through this assay and about 2,000 (36%) were called active. Another 18% or so got no clear call; they are omitted. Rule as the data show it: active = normalized growth mostly below about 0.91 (no sharp cut-off); inconclusive = no clear call, values can overlap the other calls; inactive = mostly above about 0.92. The list shows a part of the results.

Assay: chemical genetic growth profiling, strain panel (AID 1159580);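 also: tested at 20 µM; growth read once vehicle control cultures reached saturation at 30 °C; 1 = growth at the plate median or of vehicle wells; lower values mean less growth of the strain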
Conditions: growth OD

Measured: normalized growth

CCN(CC)CCNC(=O)c1cc(Br)c(N)cc1OC
inactive: S. cerevisiae deletion strains, locus YJR043C, strain POL32, hits give low values 0.917 | S. cerevisiae deletion strains, locus YJR066W, strain TOR1, hits give low values 0.933 | S. cerevisiae deletion strains, locus YKL009W, strain mrt4, hits give low values 0.955 | S. cerevisiae deletion strains, locus YKL068W, hits give low values 0.989 | S. cerevisiae deletion strains, locus YKL085W, strain MDH1 (second series), hits give low values 0.993 | S. cerevisiae deletion strains, locus YKL085W, strain MDH1, hits give low values 0.993 | S. cerevisiae deletion strains, locus YKL160W, strain elf1, hits give low values 0.985 | S. cerevisiae deletion strains, locus YKL190W, strain CNB1, hits give low values 0.982 | S. cerevisiae deletion strains, locus YKR001C, strain vps1, hits give low values 0.984 | S. cerevisiae deletion strains, locus YKR026C, strain gcn3, hits give low values 0.971 | S. cerevisiae deletion strains, locus YKR091W, strain srl3, hits give low values 0.99 | S. cerevisiae deletion strains, locus YLL001W, strain dnm1, hits give low values 1 | S. cerevisiae deletion strains, locus YLL026W, hits give low values 0.99 | S. cerevisiae deletion strains, locus YLL041C, strain sdh2, hits give low values 0.98 | S. cerevisiae deletion strains, locus YLR027C, strain aat2, hits give low values 0.992 | S. cerevisiae deletion strains, locus YLR039C, strain RIC1, hits give low values 0.974 | S. cerevisiae deletion strains, locus YLR058C, strain SHM2, hits give low values 0.971 | S. cerevisiae deletion strains, locus YLR102C, strain apc9, hits give low values 0.991 | S. cerevisiae deletion strains, locus YLR113W, strain HOG1, hits give low values 1.01 | S. cerevisiae deletion strains, locus YLR221C, strain rsa3, hits give low values 0.992 | S. cerevisiae deletion strains, locus YLR258W, strain gsy2, hits give low values 0.991 | S. cerevisiae deletion strains, locus YLR262C, strain YPT6 (second series), hits give low values 1.02 | S. cerevisiae deletion strains, locus YLR262C, strain YPT6, hits give low values 0.958 | S. cerevisiae deletion strains, locus YLR268W, strain sec22, hits give low values 0.983 | S. cerevisiae deletion strains, locus YLR320W, strain mms22, hits give low values 1.01 | S. cerevisiae deletion strains, locus YLR330W, strain CHS5, hits give low values 1 | S. cerevisiae deletion strains, locus YLR342W, strain FKS1 (second series), hits give low values 1.08 | S. cerevisiae deletion strains, locus YLR342W, strain FKS1, hits give low values 0.991 | S. cerevisiae deletion strains, locus YLR357W, strain rsc2, hits give low values 0.974 | S. cerevisiae deletion strains, locus YLR370C, strain arc18, hits give low values 0.994 | S. cerevisiae deletion strains, locus YLR371W, strain rom2, hits give low values 0.995 | S. cerevisiae deletion strains, locus YLR384C, strain iki3, hits give low values 0.991 | S. cerevisiae deletion strains, locus YLR418C, strain cdc73, hits give low values 1.04 | S. cerevisiae deletion strains, locus YML016C, strain PPZ1, hits give low values 0.994 | S. cerevisiae deletion strains, locus YML032C, strain rad52, hits give low values 0.968 | S. cerevisiae deletion strains, locus YML120C, strain ndi1, hits give low values 0.99 | S. cerevisiae deletion strains, locus YML124C, strain tub3, hits give low values 0.98 | S. cerevisiae deletion strains, locus YMR058W, strain fet3, hits give low values 0.982 | S. cerevisiae deletion strains, locus YMR078C, strain ctf18, hits give low values 0.988 | S. cerevisiae deletion strains, locus YMR125W, strain sto1, hits give low values 0.975 | S. cerevisiae deletion strains, locus YMR129W, hits give low values 0.986 | S. cerevisiae deletion strains, locus YMR205C, strain PFK2, hits give low values 1.03 | S. cerevisiae deletion strains, locus YMR223W, strain ubp8, hits give low values 1.02 | S. cerevisiae deletion strains, locus YMR231W, strain pep5, hits give low values 1 | S. cerevisiae deletion strains, locus YMR307W, strain GAS1, hits give low values 1.07 | S. cerevisiae deletion strains, locus YNL067W, strain RPL9B, hits give low values 0.964 | S. cerevisiae deletion strains, locus YNL071W, strain lat1, hits give low values 0.987 | S. cerevisiae deletion strains, locus YNL153C, strain GIM3, hits give low values 0.961 | S. cerevisiae deletion strains, locus YNL183C, strain NPR1, hits give low values 0.956 | S. cerevisiae deletion strains, locus YNL209W, strain ssb2, hits give low values 0.988 | S. cerevisiae deletion strains, locus YNL233W, strain BNI4, hits give low values 0.957 | S. cerevisiae deletion strains, locus YNL248C, strain rpa49, hits give low values 0.969 | S. cerevisiae deletion strains, locus YNL250W, strain rad50, hits give low values 0.986 | S. cerevisiae deletion strains, locus YNL271C, strain bni1, hits give low values 0.988 | S. cerevisiae deletion strains, locus YNL298W, strain CLA4, hits give low values 0.985 | S. cerevisiae deletion strains, locus YNL307C, strain MCK1, hits give low values 0.981 | S. cerevisiae deletion strains, locus YNL322C, strain KRE1 (second series), hits give low values 0.987 | S. cerevisiae deletion strains, locus YNR049C, strain mso1, hits give low values 0.969 | S. cerevisiae deletion strains, locus YNR052C, strain pop2, hits give low values 0.992 | S. cerevisiae deletion strains, locus YOL006C, strain TOP1, hits give low values 0.879 | S. cerevisiae deletion strains, locus YOL012C, strain htz1 1.14 | S. cerevisiae deletion strains, locus YOL147C, strain pex11, hits give low values 0.989 | S. cerevisiae deletion strains, locus YOR001W, strain rrp6, hits give low values 0.966 | S. cerevisiae deletion strains, locus YOR061W, strain CKA2, hits give low values 0.97 | S. cerevisiae deletion strains, locus YOR069W, strain VPS5, hits give low values 0.992 | S. cerevisiae deletion strains, locus YOR070C, strain gyp1, hits give low values 0.996 | S. cerevisiae deletion strains, locus YOR080W, strain dia2, hits give low values 0.975 | S. cerevisiae deletion strains, locus YOR083W, strain WHI5, hits give low values 0.978 | S. cerevisiae deletion strains, locus YOR106W, strain vam3, hits give low values 0.992 | S. cerevisiae deletion strains, locus YOR136W, strain idh2, hits give low values 0.977 | S. cerevisiae deletion strains, locus YOR144C, strain elg1, hits give low values 0.998 | S. cerevisiae deletion strains, locus YOR184W, strain ser1, hits give low values 0.987 | S. cerevisiae deletion strains, locus YOR231W, strain MKK1, hits give low values 0.96 | S. cerevisiae deletion strains, locus YOR265W, strain rbl2, hits give low values 0.996 | S. cerevisiae deletion strains, locus YOR270C, strain vph1, hits give low values 1.01 | S. cerevisiae deletion strains, locus YOR290C, strain snf2, hits give low values 0.956 | S. cerevisiae deletion strains, locus YOR316C, strain cot1, hits give low values 0.975 | S. cerevisiae deletion strains, locus YPL051W, strain arl3, hits give low values 0.981 | S. cerevisiae deletion strains, locus YPL078C, strain atp4, hits give low values 0.975 | S. cerevisiae deletion strains, locus YPL106C, strain sse1, hits give low values 0.965 | S. cerevisiae deletion strains, locus YPL240C, strain hsp82, hits give low values 0.98 | S. cerevisiae deletion strains, locus YPL256C, strain CLN2, hits give low values 0.963 | S. cerevisiae deletion strains, locus YPR119W, strain clb2, hits give low values 0.99 | S. cerevisiae deletion strains, locus YPR141C, strain kar3, hits give low values 0.99 | S. cerevisiae deletion strains, locus YPR163C, strain tif3, hits give low values 0.998 | S. cerevisiae deletion strains, locus YPR167C, strain met16, hits give low values 0.991 | S. cerevisiae deletion strains, strain wtn01, hits give low values 1.03 | S. cerevisiae strains, strain wild type, hits give low values 0.987
